Experimental data published in PubChem BioAssay (NCI).
“And” between values parts separate entries of the source, which are not always exact repeats. Identical values can stand only once. This is part of a sample that, as a whole, favours compounds with a hit. Of some 83,000 tested, about 20% had one in any assay.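 48-hour exposure, single concentration, 96-well plates; percent growth endpoint where 0 means no net growth. Active: below 10.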 Unmarked numbers belong to inactive results. The source made the active and inactive calls.

System: MDA-MB-468 breast
Test: NCI-60 one-dose screen, 48 h (100 = growth as untreated, 0 = no growth, -100 = all killed)
Details: 10 µM unless noted

Row | SMILES | growth
1 | Clc1ccc2c(c1)N(c1ncnc3ccc(-c4cnc5[nH]ccc5c4)cc13)CC2 | -4.95% (active)
2 | Cc1cccc(Oc2ccc(Nc3ncnc4ccc(NC(=O)CN(C)C)cc34)cc2Cl)c1 | -45.2% (active)
3 | N#C/C(=C\c1ccc(-c2ccc(Cl)cc2)o1)C(=O)Nc1ncc(Cc2ccc(Cl)cc2)s1 | 77.9%
4 | CN1COc2ccc3ccccc3c2C1 | 111%
5 | O=C(NCCO)c1cccnc1 | 93.7%
6 | COc1ccccc1N1CCN(C(=S)Nc2ccccc2)CC1 | 97%
7 | O=C(Cc1cccc(OC(F)(F)F)c1)Nc1ccc(CCCCc2nnc(NC(=O)Cc3ccccn3)s2)nn1 | 52.3%
8 | CCOC(=O)C1=C(c2ccccc2)N=C2SC=C(c3ccc(Cl)cc3)N2C1c1ccc(Br)cc1 (centres undefined) | 54.3%
9 | CC1(C)OC2=C(CC1Br)C(=O)C(=O)c1ccccc12 (centres undefined) | -87.1% (active)
10 | COc1ccccc1N1CCN(C2=C(Cl)C(=O)c3ncccc3C2=O)CC1 | -55.3% (active)
11 | O=C(NNC(=O)c1ccc(NC(=O)c2ccccn2)cc1)Nc1ccc2ccccc2c1 | 119%
12 | C=C1CC2(OC1=O)C(=O)N(CCCCCCCCCCCCN1C(=O)C3(CC(=C)C(=O)O3)c3ccccc31)c1ccccc12 (centres undefined) | 70.2%
13 | Cc1cccc[n+]1CCC[n+]1ccccc1C | 103%
14 | C/C(C=O)=C\c1ccc2c(c1)OCO2 | 94.8%
15 | COc1cc(CNc2ccccc2C(=O)N2CCN(C(=O)c3cc(-c4cc(OC)c(OC)c(OC)c4)n4nc(-c5ccccc5)cc4n3)CC2)cc(OC)c1OC | 23.1%
16 | CSc1ccc(-c2ccccc(=O)c2O)cc1 | 11.5%
17 | N#Cc1c(-c2ccccc2)nc(SCC(=O)N2CCOCC2)[nH]c1=O | 108%
18 | C=C1C(=O)O[C@H]2[C@H]1CC/C(C(=O)NCCCCCCCCNC(=O)/C1=C/CC[C@@]3(C)O[C@H]3[C@H]3OC(=O)C(=C)[C@@H]3CC1)=C\CC[C@@]1(C)O[C@@H]21 | 35.7%
19 | CCOS(=O)(=O)c1c(C(C)C)cc(C(C)C)cc1C(C)C | 102%
20 | CCCCC(O)c1ccccc1 (centres undefined) | 98.6%
21 | c1ccc2c(-c3nc4ccccc4[nH]3)cccc2c1 | -15.3% (active)
22 | CCOC(=O)C1=C(C)NC(C)=C(C(=O)OCC)C1 | 97.7% and 86.9%

Row | SMILES | growth
23 | N#C/C(=C\c1ccc2c(c1)OCO2)n1nnc2ccccc21 | -1.9% (active)
24 | CC1CCC(C(C)C)C(NN)C1 (centres undefined) | 110%
25 | O=C(Nc1ccncc1)C(=O)c1cn(S(=O)(=O)c2cccc(Cl)c2F)c2ccccc12 | 33%
26 | O=C(NCc1ccc(Cn2c(=O)sn(-c3ccccc3)c2=O)cc1)OCc1ccc2cccc(O)c2n1 | -73.3% (active)
27 | O=C(CCCCCCNC(=O)C(O)(O)C(F)(F)F)Nc1ccc(Cl)cc1 | 16.9%
28 | Oc1ccccc1-c1nnc(CNc2ccc(Cl)cc2)o1 | -2.17% (active)
29 | CC(=O)N1C(=S)NC(=O)C1CC(C)C (centres undefined) | 100%
30 | O=[N+]([O-])c1cccc(C(F)(F)F)c1 | 101%
31 | NC(=S)N/N=C\c1nccc2c(N)cccc12 | -18.6% (active)
32 | CN(C)C(=O)c1ccccc1-n1cnc2ccccc2c1=O | 100%
33 | CC(=O)NCCCS(=O)(=O)O | 113%
34 | NNc1ccc(Cl)cc1Cl | 91.5%
35 | O=C(c1ccccc1)c1ccccc1Cl | 110%
36 | COc1ccccc1-n1c(-c2csc(NC(C)=O)n2)n[nH]c1=S | 100%
37 | CCCCCC(=O)Oc1ccc(/C(=C(/C)Cc2ccc(OC)cc2)c2ccc(OCCCN(C)C)cc2)cc1 | 56.4%
38 | O=[N+]([O-])c1cccc(-c2nc3sccn3c2-c2ccnc(NCCCNS(=O)(=O)c3cccc(F)c3)n2)c1 | -13.8% (active)
39 | CC(C)(C)NC(=O)C(OC(=O)c1cccc(Cl)c1)c1ccc(Cl)cc1 (centres undefined) | 87.9%
40 | CCNC(=O)Oc1ccc(/C(=C(/C)c2ccc(Cl)cc2)c2ccc(OCCN3CCCCCC3)cc2)cc1 | 4.44% (active)
41 | C#CCn1cc(C=C2C(=O)N(C)C(=O)N(C)C2=O)c2cc(Cl)ccc21 | 103%
42 | c1cc(CNC23CC4CC(CC(C4)C2)C3)cc(C[N+](Cc2cccc(CNC34CC5CC(CC(C5)C3)C4)c2)(Cc2cccc(CNC34CC5CC(CC(C5)C3)C4)c2)Cc2cccc(CNC34CC5CC(CC(C5)C3)C4)c2)c1 (centres undefined) | -47.1% [42 µM] (active)
43 | Brc1ccccc1Cn1c(-c2cncs2)nc2ccccc21 | 61.8%
44 | Brc1ccc2[nH]cc(-c3nc(-c4c[nH]c5ccncc45)cs3)c2c1 | -71.4% (active)
